We go through 40 compounds from PubChem BioAssay.

One experiment is described as follows: sensitizers of A549 cells to miR-34 induction, primary screen, imaging, A549 dox-inducible miR-34, nuclei and caspase counts (AID 1347080). Further: test concentration not given here. Particulars: A549 miR-34 inducible, Hoechst nuclei count, 48 h; measured here: total cells with miR-34 induction; stronger effect = lower value.
In the case of `Cc1cc2c(F)c(Oc3ncnn4cc(OCC(C)O)c(C)c34)ccc2[nH]1` (stereo not given), the cell count is 4250.

For the compound `COC1C(O)CC(=O)OC(C)CC=CC=CC(OC2CCC(N(C)C)C(C)O2)C(C)CC(CC=O)C1OC1OC(C)C(OC2C[C@](C)(O)C(O)C(C)O2)C(N(C)C)C1O` (stereo not given in full), the cell count was 8350.

Turning to `CC(=O)c1cc([N+](=O)[O-])c(Sc2ccc(F)cc2F)s1`, the cell count was 8140.

As to `C[C@]12C[C@@]3(O)O[C@@H](O1)[C@]1(COC(=O)c4ccccc4)[C@H]3C[C@@]12OC1OC(CO)C(O)C(O)C1O` (stereo not given in full), the cell count stood at 8970.

Regarding `O=c1[nH]c(=O)n(C2CC(O)C(CO)O2)cc1C(F)(F)F` (stereo not given), the cell count was 1670.

For `CC1(C)O[C@@H]2C[C@H]3[C@@H]4CCC5=CC(=O)C=C[C@]5(C)[C@@H]4C(O)C[C@]3(C)[C@@]2(C(=O)CO)O1` (stereo not given in full), the cell count was determined as 5200.

As to `O=C(c1ccccc1)c1ccc2nc(NC(=O)c3csc(C4CCN(c5ncnc6ccsc56)CC4)n3)[nH]c2c1`, the cell count was 2690.

`COc1cc(-c2cc(-c3cccc(O)c3)cnc2N)cc(OC)c1OC`: the cell count was 5380.

`CC(=CC(=O)Nc1ccccc1C(=O)O)c1ccc2ccccc2c1`: the cell count amounted to 7300.

For the compound `O=C(c1cn(Cc2cncn2Cc2ccc(Br)cc2)cc1-c1cccc2ccccc12)N1CCOCC1`, the cell count was found to be 3260.

Consider `C=C[C@]1(C)CC(OC(=O)CSC(C)(C)CNC(=O)C(N)C(C)C)[C@@]2(C)C(C)CC[C@]3(CCC(=O)[C@H]32)C(C)C1O` (stereo not given in full), for which the cell count was found to be 6360.

In the case of `O=C(O)CC1CC(c2ccccc2)=NO1` (stereo not given), the cell count came out at 8760.

As for `COC(=O)C1=COC(OC2OC(CO)C(O)C(O)C2O)[C@H]2C(CO)=CC[C@H]12` (stereo not given in full), the cell count worked out at 7570.

As to `CC(C)(C(=O)NCC(F)(F)C(F)(F)F)C(=O)NC1C(=O)Nc2ccccc2-c2ccccc21` (stereo not given), the cell count amounted to 7630.

For `CC(NC(=O)Cc1cc(F)cc(F)c1)C(=O)NC1C(=O)N(C)c2ccccc2-c2ccccc21` (stereo not given), the cell count turned out to be 8480.

Turning to `COc1cc2c(cc1Cc1cccc(Cl)c1F)c(=O)c(C(=O)O)cn2C(CO)C(C)C` (stereo not given), the cell count amounted to 3970.

For `CC(C)OC(=O)C(C)N[P@](=O)(OCC1OC(n2ccc(=O)[nH]c2=O)[C@](C)(F)C1O)Oc1ccccc1` (stereo not given in full), the cell count came to 9560.

Regarding `CC1CC(=O)NN=C1c1ccc(NN=C(C#N)C#N)cc1` (stereo not given), the cell count stood at 8280.

`CC(C)(CO)c1cc2cc(NC(=O)C3(c4ccc5c(c4)OC(F)(F)O5)CC3)c(F)cc2n1CC(O)CO` (stereo not given): the cell count is 8420.

`CCCC(C)NC(=O)c1ccc(Cl)c(Cl)c1` (stereo not given): the cell count amounted to 8950.

Consider `COC1O[C@H]2O[C@@]3(C)CC[C@H]4[C@@H](C)CC[C@@H]([C@H]1C)[C@@]24OO3` (stereo not given in full), for which the cell count amounted to 7410.

With `C[C@]12CC[C@H]3c4ccc(O)cc4CC[C@H]3[C@@H]1CC(O)C2O` (stereo not given in full), the cell count was 8910.

For `CNC(=C[N+](=O)[O-])NCCSCc1ccc(CN(C)C)o1`, the cell count was 7800.

Turning to `CC(O)[C@@H]1C(=O)N2C(C(=O)O)=C(SC3CNC(CNS(N)(=O)=O)C3)C(C)[C@@H]12` (stereo not given in full), the cell count stood at 7900.

As to `CC(C)C(N)C(=O)OCC(CO)OCN1C=NC2C(=O)NC(N)=NC21` (stereo not given), the cell count was 8420.

As to `O=C(NN=Cc1ccc([N+](=O)[O-])o1)c1ccc(O)cc1`, the cell count is 8470.

On to `COc1cc(CCc2cc(NC(=O)c3ccc(N4CC(C)NC(C)C4)cc3)n[nH]2)cc(OC)c1` (stereo not given), for which the cell count was found to be 4590.

For the compound `O=C(NC1CCN(CCCCC2(C(=O)NCC(F)(F)F)c3ccccc3-c3ccccc32)CC1)c1ccccc1-c1ccc(C(F)(F)F)cc1`, the cell count came out at 3960.

`COc1cc2ncnc(Sc3nnc(C)s3)c2cc1OC`: the cell count was found to be 5380.

As for `C=CCNC1=C2CC(C)CC(OC)C(O)C(C)C=C(C)C(OC(N)=O)C(OC)C=CC=C(C)C(=O)NC(=CC1=O)C2=O` (stereo not given), the cell count turned out to be 1870.

`Cc1nc(NC(=O)N2CCCC2C(N)=O)sc1-c1csc(C(C)(C)C)n1` (stereo not given): the cell count turned out to be 6880.

For `Cc1cn(C2CC(O)C(CO)O2)c(=O)[nH]c1=O` (stereo not given), the cell count was found to be 7950.

`COc1ccc2cc1Oc1ccc(cc1)CC1c3cc(c(OC)cc3CCN1C)Oc1c(OC)c(OC)cc3c1C(C2)N(C)CC3` (stereo not given): the cell count stood at 6590.

As to `CCOC(=O)C(CCc1ccccc1)NC1CSC(c2cccs2)CN(CC(=O)O)C1=O` (stereo not given), the cell count was determined as 8260.

For `CC(=O)SC1CC2=CC(=O)CC[C@]2(C)[C@@H]2CC[C@@]3(C)[C@@H](CC[C@]34CCC(=O)O4)[C@H]12` (stereo not given in full), the cell count was found to be 7310.

As for `CCNc1nc(Nc2cc(F)c(C(=O)N3CCOCC3)cc2OC)ncc1C(F)(F)F`, the cell count was 8080.

For the compound `CN1CCN(C(=O)c2cc3cc(Cl)ccc3[nH]2)CC1`, the cell count is 8330.

Consider `CC1=NN(c2ccc(C(=O)O)cc2)C(=O)C1=Cc1ccc(-c2cc(C)c(C)cc2[N+](=O)[O-])o1`, for which the cell count is 7310.

As for `O=C(O)C1OC(Oc2cc3oc(-c4ccccc4)cc(=O)c3c(O)c2O)C(O)C(O)C1O` (stereo not given), the cell count turned out to be 7800.

Take `NC(Cc1c[nH]c2ccc(O)cc12)C(=O)O` (stereo not given): the cell count amounted to 8790.

The experiment is the same for the next values; noted with them: A549 miR-34 inducible, Hoechst nuclei count, 48 h; measured here: total cells without miR-34 induction.
As to `Cc1cc2c(F)c(Oc3ncnn4cc(OCC(C)O)c(C)c34)ccc2[nH]1` (stereo not given), the cell count came to 3990.

In the case of `COC1C(O)CC(=O)OC(C)CC=CC=CC(OC2CCC(N(C)C)C(C)O2)C(C)CC(CC=O)C1OC1OC(C)C(OC2C[C@](C)(O)C(O)C(C)O2)C(N(C)C)C1O` (stereo not given in full), the cell count worked out at 8940.

Consider `CC(=O)c1cc([N+](=O)[O-])c(Sc2ccc(F)cc2F)s1`, for which the cell count turned out to be 9060.

On to `C[C@]12C[C@@]3(O)O[C@@H](O1)[C@]1(COC(=O)c4ccccc4)[C@H]3C[C@@]12OC1OC(CO)C(O)C(O)C1O` (stereo not given in full), for which the cell count is 10300.

As for `O=c1[nH]c(=O)n(C2CC(O)C(CO)O2)cc1C(F)(F)F` (stereo not given), the cell count was found to be 1450.

Take `CC1(C)O[C@@H]2C[C@H]3[C@@H]4CCC5=CC(=O)C=C[C@]5(C)[C@@H]4C(O)C[C@]3(C)[C@@]2(C(=O)CO)O1` (stereo not given in full): the cell count was determined as 5970.

As to `O=C(c1ccccc1)c1ccc2nc(NC(=O)c3csc(C4CCN(c5ncnc6ccsc56)CC4)n3)[nH]c2c1`, the cell count amounted to 2460.

As to `COc1cc(-c2cc(-c3cccc(O)c3)cnc2N)cc(OC)c1OC`, the cell count came out at 6700.

As for `CC(=CC(=O)Nc1ccccc1C(=O)O)c1ccc2ccccc2c1`, the cell count amounted to 7430.

`O=C(c1cn(Cc2cncn2Cc2ccc(Br)cc2)cc1-c1cccc2ccccc12)N1CCOCC1`: the cell count was 3270.

On to `C=C[C@]1(C)CC(OC(=O)CSC(C)(C)CNC(=O)C(N)C(C)C)[C@@]2(C)C(C)CC[C@]3(CCC(=O)[C@H]32)C(C)C1O` (stereo not given in full), for which the cell count stood at 7470.

For `O=C(O)CC1CC(c2ccccc2)=NO1` (stereo not given), the cell count is 9040.

As for `COC(=O)C1=COC(OC2OC(CO)C(O)C(O)C2O)[C@H]2C(CO)=CC[C@H]12` (stereo not given in full), the cell count stood at 8040.

With `CC(C)(C(=O)NCC(F)(F)C(F)(F)F)C(=O)NC1C(=O)Nc2ccccc2-c2ccccc21` (stereo not given), the cell count is 7860.

With `CC(NC(=O)Cc1cc(F)cc(F)c1)C(=O)NC1C(=O)N(C)c2ccccc2-c2ccccc21` (stereo not given), the cell count came to 9280.

As to `COc1cc2c(cc1Cc1cccc(Cl)c1F)c(=O)c(C(=O)O)cn2C(CO)C(C)C` (stereo not given), the cell count came to 6500.

As for `CC(C)OC(=O)C(C)N[P@](=O)(OCC1OC(n2ccc(=O)[nH]c2=O)[C@](C)(F)C1O)Oc1ccccc1` (stereo not given in full), the cell count is 10500.

As for `CC1CC(=O)NN=C1c1ccc(NN=C(C#N)C#N)cc1` (stereo not given), the cell count came to 9730.

As to `CC(C)(CO)c1cc2cc(NC(=O)C3(c4ccc5c(c4)OC(F)(F)O5)CC3)c(F)cc2n1CC(O)CO` (stereo not given), the cell count turned out to be 9220.

With `CCCC(C)NC(=O)c1ccc(Cl)c(Cl)c1` (stereo not given), the cell count was determined as 10300.

On to `COC1O[C@H]2O[C@@]3(C)CC[C@H]4[C@@H](C)CC[C@@H]([C@H]1C)[C@@]24OO3` (stereo not given in full), for which the cell count came out at 8620.

Turning to `C[C@]12CC[C@H]3c4ccc(O)cc4CC[C@H]3[C@@H]1CC(O)C2O` (stereo not given in full), the cell count turned out to be 10100.

As for `CNC(=C[N+](=O)[O-])NCCSCc1ccc(CN(C)C)o1`, the cell count is 8470.

As to `CC(O)[C@@H]1C(=O)N2C(C(=O)O)=C(SC3CNC(CNS(N)(=O)=O)C3)C(C)[C@@H]12` (stereo not given in full), the cell count stood at 8030.

For `CC(C)C(N)C(=O)OCC(CO)OCN1C=NC2C(=O)NC(N)=NC21` (stereo not given), the cell count amounted to 9190.

Turning to `O=C(NN=Cc1ccc([N+](=O)[O-])o1)c1ccc(O)cc1`, the cell count turned out to be 8320.

In the case of `COc1cc(CCc2cc(NC(=O)c3ccc(N4CC(C)NC(C)C4)cc3)n[nH]2)cc(OC)c1` (stereo not given), the cell count is 5980.

In the case of `O=C(NC1CCN(CCCCC2(C(=O)NCC(F)(F)F)c3ccccc3-c3ccccc32)CC1)c1ccccc1-c1ccc(C(F)(F)F)cc1`, the cell count was 3780.

For `COc1cc2ncnc(Sc3nnc(C)s3)c2cc1OC`, the cell count turned out to be 5640.

Turning to `C=CCNC1=C2CC(C)CC(OC)C(O)C(C)C=C(C)C(OC(N)=O)C(OC)C=CC=C(C)C(=O)NC(=CC1=O)C2=O` (stereo not given), the cell count was found to be 1820.

With `Cc1nc(NC(=O)N2CCCC2C(N)=O)sc1-c1csc(C(C)(C)C)n1` (stereo not given), the cell count came out at 7100.

Regarding `Cc1cn(C2CC(O)C(CO)O2)c(=O)[nH]c1=O` (stereo not given), the cell count was 9310.

In the case of `COc1ccc2cc1Oc1ccc(cc1)CC1c3cc(c(OC)cc3CCN1C)Oc1c(OC)c(OC)cc3c1C(C2)N(C)CC3` (stereo not given), the cell count was found to be 7260.

Regarding `CCOC(=O)C(CCc1ccccc1)NC1CSC(c2cccs2)CN(CC(=O)O)C1=O` (stereo not given), the cell count is 7900.

Regarding `CC(=O)SC1CC2=CC(=O)CC[C@]2(C)[C@@H]2CC[C@@]3(C)[C@@H](CC[C@]34CCC(=O)O4)[C@H]12` (stereo not given in full), the cell count amounted to 8140.

As for `CCNc1nc(Nc2cc(F)c(C(=O)N3CCOCC3)cc2OC)ncc1C(F)(F)F`, the cell count is 8970.

As for `CN1CCN(C(=O)c2cc3cc(Cl)ccc3[nH]2)CC1`, the cell count amounted to 8310.

Turning to `CC1=NN(c2ccc(C(=O)O)cc2)C(=O)C1=Cc1ccc(-c2cc(C)c(C)cc2[N+](=O)[O-])o1`, the cell count came to 8100.

For `O=C(O)C1OC(Oc2cc3oc(-c4ccccc4)cc(=O)c3c(O)c2O)C(O)C(O)C1O` (stereo not given), the cell count is 8520.

For `NC(Cc1c[nH]c2ccc(O)cc12)C(=O)O` (stereo not given), the cell count was determined as 10000.
